# PubChem BioAssay AID1745856 (National Center for Advancing Translational Sciences (NCATS), 2022)
# Among all 120,000 compounds or so, about 270 (0.23%) were called active. About 5% were inconclusive and are not listed. This is one part of a sample in which actives are shown more often than they occur. Values without a mark were called inactive. Calls follow the shape of the full dose curve.
# Test: Primary qHTS Assay for Foot and Mouth Disease Virus Antivirals against NCGC Sytravon and CBC Compound Libraries: Firefly Luciferase Signal; also: nearly all actives have a fitted effect of over 60% in size
# Conditions: FMDV antiviral cell assay; series mostly up to 57.5 µM; activity change, negative = inhibition: at the top concentration
# % is scaled to controls: 0 for no effect and ±100 for the full control effect; potency is read from the fitted curve at half-maximal effect.
SMILES,"activity change, negative = inhibition",Potency
Cc1ccc(NC(=O)COC(=O)c2ccc(C3Nc4ccccc4S(=O)(=O)N3)cc2)cc1 (configuration not stated),2.63%,–
O=S(=O)(NCC12CC3CC(CC(C3)C1)C2)c1cccs1,0.0354%,–
Cc1cc(/C=C(/C#N)c2nc3ccccc3n2C)cc(C)c1O,189%,–
COc1ccc(-c2noc(-c3cccc(OCC(=O)N4CCCC4)c3)n2)cc1,161%,–
CCCNc1c(NC(=O)Nc2ccccc2C)c(=O)oc2ccccc12,15.8%,–
O=C(/C=C/c1ccc(Cl)cc1)OC1CCCCC1=O (configuration not stated),131%,–
CCOCCn1c(NCCCOC)nc2c1c(=O)[nH]c(=O)n2C,82.8%,–
CCOC(=O)C1(C(C)=O)CC(C(=O)c2ccccc2)C(c2ccccc2)C(C(=O)c2ccccc2)C1 (configuration not stated),1.77%,–
CC(Oc1ccccc1F)C(=O)Nc1c(F)cccc1F (configuration not stated),-5.6%,–
O=C1CC(c2cccc(Br)c2)c2c(n3c(nc4ccccc43)[nH]c2=O)N1 (configuration not stated),-10.9%,–
COc1nc2ccccc2nc1N1CCC(C(=O)NCc2ccccc2)CC1,-6.82%,–
CC(C)Oc1ccc(C2CC(=O)NC3=C2C(=O)CC(C)(C)C3)cc1 (configuration not stated),24.8%,–
CCCc1cc(=O)oc2c(C)c(OCC(=O)OC(C)C)ccc12,9.01%,–
CCCCn1c(=O)[nH]c(=O)c2c1nc(-c1ccc(OCC#N)c(OC)c1)n2C,-6.14%,–
COc1ccc(-c2csc(Nc3cccc(C)n3)n2)cc1OC,198%,–
COC(=O)c1ccc(S(=O)(=O)Nc2cccc(C(=O)OC)c2)cc1,6.65%,–
COc1c(C)cccc1C(=O)Nc1cccc2ncccc12,9.76%,–
CCC1CN(S(=O)(=O)c2cc(-c3cc(C)no3)ccc2C)c2cc(C)ccc2O1 (configuration not stated),29.8%,–
COc1ccc(C2CC(=O)Nc3c2c(=O)nc2c(C)cccn32)cc1OC (configuration not stated),-5.25%,–
O=C(CN1CCN(C(=O)c2nn(Cc3ccccc3)c(=O)c3ccccc23)CC1)Nc1ccc(F)cc1,29.2%,–
O=C(NC12CC3CC(CC(C3)C1)C2)C1CCCO1 (configuration not stated),0.929%,–
COc1ccc2c(c1OC)C(=O)OC2Nc1nc(-c2ccccc2)cs1 (configuration not stated),–,28.2 µM (active)

SMILES,"activity change, negative = inhibition",Potency
CC(Sc1nnc(CCC(N)=O)n1C1CC1)C(=O)c1c[nH]c2ccccc12 (configuration not stated),0.749%,–
CC1CCCCN1C(=O)CSc1nc2ccccc2n1CCC#N (configuration not stated),4.75%,–
Cn1ccnc1C(NC(=O)Cc1ccsc1)c1ccccc1F (configuration not stated),-5.78%,–
O=C(c1ccn(COc2ccccc2)n1)N1CCN(Cc2ccc(Cl)c(Cl)c2)CC1,-20.2%,–
Cc1ccc(-c2noc(-c3occc3Br)n2)cc1,193%,–
NC(=O)Cn1nc(-c2cccc([N+](=O)[O-])c2)c2ccccc2c1=O,-7.8%,–
O=C(CSc1n[nH]c(-c2cc(Cl)ccc2Cl)n1)N1CCCC1,14.1%,–
O=C(Oc1ccc(Br)cc1)c1cnccn1,142%,–
CCOC(=O)CSCc1cccc(Cl)c1,13.3%,–
CCOc1cc(-c2nnc(SCC(=O)NC3CCCC3)nc2-c2ccc(OC)c(OCC)c2)ccc1OC,38.3%,–
Cc1ccc(Cn2c(Br)nc3c2c(=O)n(C)c(=O)n3C)cc1,9.46%,–
CC(C)CNC(=O)COC(=O)Cc1nn(C)c(=O)c2ccccc12,3.32%,–
Cc1cc(C)c2c(c1)C(=O)CCC2,14.9%,–
Cc1c(Cl)cccc1N(CC(=O)Nc1c(C)n(C)n(-c2ccccc2)c1=O)S(C)(=O)=O,-3%,–
CCCCC(CC)CNC(=O)CCCCn1c(=O)[nH]c2ccsc2c1=O (configuration not stated),-10.5%,–
Cc1nc2cc(NC(C)C(=O)Nc3ccccc3F)ccc2o1 (configuration not stated),84.5%,–
Cc1cc(C)c2c(c1)/C(=N/Nc1nc3ccccc3[nH]1)CCC2,–,4.47 µM (active)
Clc1ccc(CN2CCN(c3ncnc4nc[nH]c34)CC2)cc1,12.2%,–
COC1CC(OC2CCC3(C=O)[C@H]4CCC5(C)C(C6=CC(=O)OC6)CCC5(O)[C@@H]4CCC3(O)C2)OC(C)C1O (some centres not stated),–,0.282 µM (active)
COc1ccc(CN(C(=O)COc2ccc(C)cc2)c2ccccn2)cc1OC,89.2%,–
CCCc1cc(=O)oc2cc(OCC(=O)NCc3ccc(S(N)(=O)=O)cc3)ccc12,0.254%,–
CCN(CC)C(=O)c1sc2nc(C(C)(C)C)nc(C)c2c1C,5.06%,–

SMILES,"activity change, negative = inhibition",Potency
Cc1noc(C)c1CS(=O)(=O)c1ccc(Cl)cc1,-0.357%,–
Cc1ccc(N2CCN(C(=O)c3nn(C)c4c3CCc3sccc3-4)CC2)c(C)c1,18%,–
CCCCC(CC)CNc1ncnc2sccc12 (configuration not stated),–,8.91 µM (active)
Cc1ccc(C)c(COC(=O)c2ccc3c(c2)NC(=O)CS3)c1,9.18%,–
COc1ccc(-c2cc(C(F)(F)F)nc(S(=O)(=O)CCC(=O)NCc3ccccc3)n2)cc1,17.2%,–
CCOC(=O)c1cc(NC(=O)c2ccc(-c3ccccc3)cc2)ccc1N1CCOCC1,-4.7%,–
O=C(NCc1cccnc1)C(F)(F)C(F)(F)C(F)(F)F,-6.42%,–
COc1ccc(Cl)cc1NC(=O)COC(=O)c1nn(C)c(=O)c2ccccc12,4.36%,–
Cc1ccc2nc(-c3ccccn3)cc(C(=O)O)c2c1,21.3%,–
Cc1nccn1CCc1nc2cc(NC(=O)C(C)C)ccc2n1C,-8.8%,–
Cn1c(=O)[nH]c(=O)c2c1nc(NC1CCCCC1)n2CCCc1ccccc1,-4.08%,–
COc1ccc(C(=O)COC(=O)Cc2c(Cl)cccc2Cl)c(OC)c1,11.5%,–
CC1CCn2c(nc3cc(C(=O)N4CCN(c5ccccc5)CC4)ccc32)C1 (configuration not stated),102%,–
COCCN(CCOC)C(=O)Cc1n[nH]c(=O)c2ccccc12,2.66%,–
CC(C(=O)Nc1cccc(C#N)c1)n1nnc(-c2cccc(C(F)(F)F)c2)n1 (configuration not stated),-10.8%,–
CC(C)c1cccc(NC(=O)Cc2c[nH]c3ccccc23)c1,18.7%,–
[O-]/[N+](=C\c1ccc2ccccc2n1)c1ccccc1,204%,–
COc1ccc(-c2cc(C(=O)N3CCN(CC(=O)N4CCOCC4)CC3)c3ccccc3n2)cc1,191%,–
COc1ccccc1Oc1coc2cc(OCc3ccc(Cl)cc3)ccc2c1=O,21.1%,–
O=C(Cc1ccccc1)Nc1ccc2oc(-c3ccc(F)cc3)nc2c1,108%,–
O=C(NCc1ccccn1)C1c2ccccc2C(=O)N(C2CCCC2)C12CCCC2 (configuration not stated),0.974%,–
COC(=O)c1c(C)[nH]c(C(=O)N2CCCCCC2c2ccc(OC)cc2)c1C (configuration not stated),27.9%,–

SMILES,"activity change, negative = inhibition",Potency
CCCn1nc(C(=O)Nc2ncc(Cc3ccc(F)cc3)s2)ccc1=O,–,31.6 µM (active)
Cn1c(=O)[nH]c(=O)c2c(C(=O)O)cc(C3CC3)nc21,3.96%,–
CCCCN(C)C(=O)C1CCC(Cn2c(=O)c3sccc3n(Cc3ccccc3)c2=O)CC1 (configuration not stated),-8.18%,–
O=C(NC1CC1)C(Sc1c(Cl)cccc1Cl)c1ccccc1 (configuration not stated),21.7%,–
Clc1ccc(CNc2n[nH]c(-c3ccco3)n2)c(Cl)c1,2.56%,–
CC1CCN(S(=O)(=O)N(C)Cc2ccc3c(c2)OCCO3)CC1,-4.77%,–
Cc1cccc(C)c1Nc1nc(-c2ccccc2)cs1,164%,–
COc1cc(OC)cc(C(NC(=O)NOCc2ccccc2)c2nccn2C)c1 (configuration not stated),21.3%,–
Cc1ccc(-c2csc3c2NC(=O)CC3c2ccc(C)cc2)cc1 (configuration not stated),7.72%,–
Cc1c(Cl)cccc1NC(=O)Cn1cc(C(=O)c2cccs2)c2ccccc21,–,7.08 µM (active)
CC(=O)Nc1ccc(C(=O)COc2ncnc3sccc23)cc1,18.7%,–
CC(C)C(=O)NC(Nc1cccc(Cl)c1Cl)C(Cl)(Cl)Cl (configuration not stated),3.54%,–
O=S(Cc1ccccc1)Cc1cccc(F)c1 (configuration not stated),2.48%,–
Cc1cnc2c(S(=O)(=O)N3CCN(C(C)CC#N)CC3)cccc2c1 (configuration not stated),8.29%,–
C=CCn1c(-n2nc(C)cc2C)nc2c1c(=O)n(CCOCC)c(=O)n2C,8.16%,–
CCCOc1ccc(NC(=O)COc2cccc(C)c2C)c2cccnc12,-12.1%,–
O=C(NCc1ccc(F)cc1)c1cc(S(=O)(=O)C2CCS(=O)(=O)C2)ccc1F (configuration not stated),17.7%,–
CCn1c(=O)c2sccc2n(CC(=O)N2CCOc3ccc(C)cc32)c1=O,-4.07%,–
O=C(Nc1cccc(I)c1)c1ccc2c3c(cccc13)CC2,81.5%,–
CCCC(=O)Nc1cccc(-c2cc3cc(F)ccc3[nH]2)c1,0%,–
Cc1ccc(C(=O)NC2CCSC2=O)cc1C (configuration not stated),0%,–
CCc1cccc(CC)c1NC(=O)CC(C)(C(=O)O)c1ccccc1 (configuration not stated),-1.95%,–

SMILES,"activity change, negative = inhibition",Potency
CCc1ccc(Nc2nc3ccccc3nc2NS(=O)(=O)c2ccc(F)cc2)cc1,4.14%,–
CCn1nc(C(=O)Nc2nnc(Cc3ccccc3)s2)c2ccccc2c1=O,15.9%,–
CCOc1ccccc1OCC(=O)Nc1cccc2ncccc12,–,8.91 µM (active)
Cc1ccc(NC(=O)C(Sc2ccccc2)c2ccccc2)cc1C (configuration not stated),52.1%,–
CNC(=O)NC(=O)CN1CCCC(c2nc3ccccc3o2)C1 (configuration not stated),-2.97%,–
CC(Sc1nc2ccccc2n1C)C(=O)NCc1ccc2c(c1)OCO2 (configuration not stated),13%,–
CCC1CCCCN1S(=O)(=O)c1ccc(NC(=O)c2cc(-c3ccc(OC)cc3)on2)cc1 (configuration not stated),18.9%,–
Cc1cc(-c2ccc(C)c(S(=O)(=O)N3c4ccccc4CC3C)c2)on1 (configuration not stated),–,14.1 µM (active)
COC(=O)c1ccc(CNC(=O)CCCNC(=O)C(C)(C)C)cc1,2.4%,–
CCOc1cc(-c2nnc(SCC(=O)NC3CCCCC3)nc2-c2ccc(OC)c(OCC)c2)ccc1OC,-17.6%,–
Cc1ccc(NC(=O)c2cccc(CS(C)=O)c2)c(C)c1 (configuration not stated),0%,–
Cc1cccc(C)c1NC(=O)CN(C)CC(=O)NC(=O)NCc1ccccc1,-5.49%,–
N#C/C(=C/c1ccco1)c1nc2ccccc2[nH]1,181%,–
O=C(CN1CCN(CC(=O)Nc2ccccc2C(=O)c2ccccc2)CC1)Nc1cccc(F)c1,-12%,–
CC(NC(=O)C(=O)Nc1cc(Cl)ccc1Cl)c1ccccc1 (configuration not stated),0%,–
Cc1ccc(NC(=O)c2nc(S(=O)(=O)Cc3cccc(C)c3)ncc2Cl)cc1,–,22.4 µM (active)
CCOc1ccc(CN2CCC(N(C)Cc3ccccc3)CC2)cc1,2.31%,–
Cc1ccccc1NC(=O)CSc1nc(C2CC2)n(-c2ccccc2)n1,2.27%,–
COc1ccc(-c2csc3c2NC(=O)CC3c2ccc(OCC(N)=O)c(OC)c2)cc1 (configuration not stated),–,3.98 µM (active)
